ABCB6 inh 2: inhibitors of human ABC transporter ABCB6; K562-ABCB6 porphyrin accumulation, flow cytometry, 1 h; hits give low values; 360,000 tested, 0.19% active; fluorescence ratio to DMSO, % at 10 µM; Q9NP58;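 active = fluorescence ratio to DMSO below 75%, the collection mean minus 3 SD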;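 note: signal is porphyrin accumulated inside mitochondria; lower ratio means ABCB6 inhibition with less porphyrin fluorescence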
Target sequence (Q9NP58 whole entry, looked up): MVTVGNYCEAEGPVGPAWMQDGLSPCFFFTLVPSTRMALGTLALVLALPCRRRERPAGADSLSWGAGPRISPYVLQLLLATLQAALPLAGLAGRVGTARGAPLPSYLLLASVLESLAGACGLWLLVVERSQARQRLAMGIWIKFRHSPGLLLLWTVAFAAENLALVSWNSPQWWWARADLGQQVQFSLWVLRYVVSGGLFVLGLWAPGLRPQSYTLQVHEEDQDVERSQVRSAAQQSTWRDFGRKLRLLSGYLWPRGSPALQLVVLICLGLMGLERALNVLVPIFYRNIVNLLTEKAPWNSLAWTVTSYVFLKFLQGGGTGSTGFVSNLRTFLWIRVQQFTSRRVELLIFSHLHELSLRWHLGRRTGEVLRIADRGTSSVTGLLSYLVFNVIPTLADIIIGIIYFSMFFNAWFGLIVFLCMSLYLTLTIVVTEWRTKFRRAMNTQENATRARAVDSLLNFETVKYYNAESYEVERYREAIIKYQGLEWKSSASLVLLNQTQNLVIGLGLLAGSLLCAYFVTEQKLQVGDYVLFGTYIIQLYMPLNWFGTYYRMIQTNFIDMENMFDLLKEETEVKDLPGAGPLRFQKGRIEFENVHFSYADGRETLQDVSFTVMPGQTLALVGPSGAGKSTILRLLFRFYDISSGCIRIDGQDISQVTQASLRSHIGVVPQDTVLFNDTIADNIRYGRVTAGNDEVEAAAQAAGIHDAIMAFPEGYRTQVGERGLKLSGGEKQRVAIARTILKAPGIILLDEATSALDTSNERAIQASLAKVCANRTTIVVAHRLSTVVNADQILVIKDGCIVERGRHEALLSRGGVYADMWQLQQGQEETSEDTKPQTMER
Rev-erbA mod: modulates human Rev-erb alpha binding to DNA; P20393; Rev-erbα–FITC-DNA binding, fluorescence polarization, 90 min; activity, % at 10 µM; 370,000 tested, 0.79% active;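 active = activity above about 14%, limit read from the data; passing the limit was not always enough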
VLA-4 inh: inhibition in a human VLA-4 binding assay; P13612; VLA-4 expressing cells, ligand binding flow cytometry; inhibition, % (about 7 µM as worked out from the volumes in the protocol); 330,000 tested, 0.2% active; in the data active = inhibition above about 50%
Granule exo inh: lytic granule exocytosis inhibition. TALL-104 LAMP-1 surface exposure, flow cytometry; cells stimulated with thapsigargin and PMA. inhibition, % at 10 µM. 360,000 tested, 0.66% active;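 active = inhibition above about 55%, limit read from the data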
PG9 binder: binds the HIV-1 gp120 antibody PG9. TR-FRET gp120-PG9 antibody binding. inhibition, % at 6.7 µM. 360,000 tested, 0.43% active; in the data active = inhibition above about 8.5%
PG9 bind confirm: confirmation of small molecules binding HIV-1 gp120 antibody PG9; shares compounds with PG9 binder; TR-FRET PG9 antibody binding, biochemical; inhibition, % at 6.7 µM; 1,500 tested, 90% active; AID 651571; in the data active = inhibition above about 9%
PGV04 Ab binding: binds control antibody PGV04 in PG9 binder counter-screen; shares compounds with PG9 binder; TR-FRET PGV04 antibody-gp120 binding, biochemical; inhibition, % at 6.7 µM; 1,500 tested, 95% active; AID 651604; in the data active = inhibition above about 9.5%
A number is an active result. Shown are actives, neighbours in structure and some others; about 2% of the full set was active somewhere.

O=C(Cn1nnc(-c2ccncc2)n1)Nc1ccc(F)cc1F was read as Rev-erbA mod inactive.
For C[C@H](NC(=O)c1cc2cc(Cl)ccc2n1C)C(=O)N1CCC(C(=O)O)CC1 the results were ABCB6 inh 2 inactive, Rev-erbA mod inactive, VLA-4 inh inactive, Granule exo inh inactive and PG9 binder inactive.
`Fc1cccc(F)c1Cn1ccc2ccc(-c3ccc4ccn(Cc5c(F)cccc5F)c4c3)cc21` gave Rev-erbA mod inactive.
`CSc1nc2sc3c(c2c(=S)[nH]1)CC(C)(C)OC3` gave ABCB6 inh 2 inactive, Rev-erbA mod inactive, VLA-4 inh inactive, Granule exo inh inactive, PG9 binder 12.3, PG9 bind confirm 44.0 and PGV04 Ab binding 73.2.
For c1ccc2c(c1)nnn1c3ccccc3nc21 the results were VLA-4 inh inactive.
Screening CC(=O)c1cn(CC(=O)Nc2ccc(C)cc2)c2ccccc12 returned ABCB6 inh 2 inactive, Rev-erbA mod inactive, VLA-4 inh inactive, Granule exo inh inactive, PG9 binder 17, PG9 bind confirm 24 and PGV04 Ab binding 32.
`Cc1cc(=O)oc2cc(NC(=O)C(C)Oc3cccc(Cl)c3)ccc12` (stereo not drawn) gave ABCB6 inh 2 inactive, Rev-erbA mod inactive, VLA-4 inh inactive, Granule exo inh inactive, PG9 binder 10.0, PG9 bind confirm 12.4 and PGV04 Ab binding 18.9.
For CC(C)(C)C(=O)Nc1ccc(N2CCN(c3ccc(C(F)(F)F)cn3)CC2)nc1 the results were ABCB6 inh 2 inactive, Rev-erbA mod inactive, VLA-4 inh inactive, Granule exo inh inactive and PG9 binder inactive.
Nc1nc(-c2ccc(Cl)cc2)nnc1-c1ccc(Br)cc1 was read as ABCB6 inh 2 inactive, Rev-erbA mod inactive, VLA-4 inh inactive, Granule exo inh inactive, PG9 binder 13, PG9 bind confirm 16 and PGV04 Ab binding 58.
For Cc1ccccc1C(=O)Nc1nnc(S(=O)(=O)N2CCCCC2)s1 the results were ABCB6 inh 2 inactive, Rev-erbA mod inactive, VLA-4 inh inactive, Granule exo inh inactive, PG9 binder 24, PG9 bind confirm 32 and PGV04 Ab binding 40.
CCCCCCSc1cccc(-c2nc3cc(C)ccn3c2NCc2ccccc2)c1 was read as ABCB6 inh 2 inactive, Rev-erbA mod inactive, Granule exo inh inactive and PG9 binder inactive.
`COc1ccc(C(=O)COC(=O)CCN=C2NS(=O)(=O)c3ccccc32)c(OC)c1` gave ABCB6 inh 2 inactive, Rev-erbA mod inactive, VLA-4 inh inactive, Granule exo inh inactive, PG9 binder 17, PG9 bind confirm 31 and PGV04 Ab binding 45.
`O=C(NCCN1CCOCC1)c1cc(-c2ccc(Br)cc2)on1` gave ABCB6 inh 2 inactive, Rev-erbA mod inactive, VLA-4 inh inactive, Granule exo inh inactive and PG9 binder inactive.
Screening C=CCNC(=O)c1cc(-c2ccc(Br)cc2)on1 returned ABCB6 inh 2 inactive, Rev-erbA mod inactive, VLA-4 inh inactive, Granule exo inh inactive, PG9 binder 9.4, PG9 bind confirm 25.3 and PGV04 Ab binding 28.1.
Screening COC(=O)[C@]12C[C@H](CC(=O)N3CCSCC3)C(=O)N(CCC3=CCCCC3)C1=C[C@H](C(C)C)O[C@@H]2C1CC1 returned Rev-erbA mod inactive.
Cc1ccc(-n2c(SCC(=O)C(C)(C)C)nnc2-c2cccc(C)c2)cc1 was read as Rev-erbA mod inactive.
Cc1ccc(C2C(C(=O)c3cc4ccccc4o3)=C(O)C(=O)N2c2cc(C)on2)cc1 (stereo not drawn) was read as ABCB6 inh 2 inactive, Rev-erbA mod inactive, VLA-4 inh inactive, Granule exo inh inactive, PG9 binder 17.8, PG9 bind confirm 28.9 and PGV04 Ab binding 37.5.
CCCCC(=O)Nc1ccc(C(=O)Nc2ccc(S(=O)(=O)N3CCCC3)cc2)cc1 was read as ABCB6 inh 2 inactive, Rev-erbA mod inactive, VLA-4 inh inactive, Granule exo inh inactive, PG9 binder 18, PG9 bind confirm 19 and PGV04 Ab binding 38.
`O=C(O)c1cc2ccccc2c2cc(Br)ccc12` gave ABCB6 inh 2 inactive, Rev-erbA mod inactive, VLA-4 inh inactive, Granule exo inh inactive, PG9 binder 23.2, PG9 bind confirm 27.6 and PGV04 Ab binding 35.6.
Cc1ccc(CNC(=O)CCS(=O)(=O)c2cc3c(cc2Br)CCN3C(=O)C2CC2)o1 was read as Rev-erbA mod inactive.
Cc1cc(C=O)c(C)n1-c1ccc(Oc2ccc([N+](=O)[O-])cn2)cc1 was read as ABCB6 inh 2 inactive, Rev-erbA mod inactive, VLA-4 inh inactive, Granule exo inh inactive, PG9 binder 8.6, PG9 bind confirm 10 and PGV04 Ab binding 15.
For COc1ccc2c(-c3ccccc3)cc(SCC(N)=O)nc2c1 the results were ABCB6 inh 2 inactive, Rev-erbA mod inactive, VLA-4 inh inactive, Granule exo inh inactive and PG9 binder inactive.
Cc1cc(=O)n2c(C(=O)Nc3ccc(C(=O)OC(C)C)cc3)c(C(=O)Nc3ccccc3)sc2n1 was read as ABCB6 inh 2 inactive, Rev-erbA mod inactive, VLA-4 inh inactive, Granule exo inh inactive, PG9 binder 12, PG9 bind confirm 22 and PGV04 Ab binding 31.
Screening COC(=O)[C@H]1C[C@]2(C(C=C(C)C)S(=O)(=O)c3ccccc3)c3ccccc3N[C@H]2N1 (stereo partly drawn) returned Rev-erbA mod inactive.
`COC(=O)c1ccc(Cn2ccc3ccc(-c4ccc5ccn(Cc6ccccc6)c5c4)cc32)cc1` gave Rev-erbA mod inactive.
CCCc1cc(=O)n2[nH]c(-c3ccc(Br)cc3)cc2n1 was read as ABCB6 inh 2 inactive, Rev-erbA mod inactive, VLA-4 inh inactive, Granule exo inh inactive and PG9 binder inactive.
For CCOC(=O)c1[nH]c2ccc(OC)cc2c1NC(=S)N1CCN(c2ccccc2)CC1 the results were ABCB6 inh 2 inactive, Rev-erbA mod inactive, VLA-4 inh inactive, Granule exo inh inactive, PG9 binder 11.5, PG9 bind confirm inactive and PGV04 Ab binding 9.5.
Screening CCCC(=O)NC1CCCc2c1cnn2-c1ccc(C)c(C)c1 (stereo not drawn) returned ABCB6 inh 2 inactive, Rev-erbA mod inactive, VLA-4 inh inactive, Granule exo inh inactive and PG9 binder inactive.
For Brc1cc2c(cc1Br)OCCOCCOCCOCCO2 the results were ABCB6 inh 2 inactive, Rev-erbA mod inactive, VLA-4 inh inactive, Granule exo inh inactive and PG9 binder inactive.
Screening COC(=O)c1cc2c(c3c4cc(C#N)ccc4n(S(=O)(=O)c4ccc(C)cc4)c13)C(=O)N(C)C2 returned Rev-erbA mod inactive and PG9 binder inactive.
Screening Cc1ccc(NC(=O)CSc2nnc(-c3ccncc3)n2C)cc1C returned ABCB6 inh 2 inactive, Rev-erbA mod inactive, VLA-4 inh inactive, Granule exo inh inactive, PG9 binder 17, PG9 bind confirm 15 and PGV04 Ab binding 40.

Bioassay records from PubChem.
